The text below walks through data of PubChem BioAssay (NCATS).

Assay [1] in a line: qHTS for Inhibitors of the Functional Ribonucleoprotein Complex (vRNP) of Lassa (LASV) Arenavirus: LASV Primary Screen - GLuc reporter signal (AID 1347082; calls by dose curve; tested in HEK293 reporter line; note: nearly all actives have a fitted effect of over 60% in size; note: potency is the fitted concentration of half-maximal effect; for activity change, negative = inhibition: % is set by controls: 0 for no effect and ±100 for the full control effect). (qHTS replaces the single test concentration by a dilution series.)
The nature of assay [2]: qHTS for Inhibitors of the Functional Ribonucleoprotein Complex (vRNP) of Lassa (LASV) Arenavirus: Viability assay - alamar blue signal for LASV Primary Screen (AID 1347083; calls by dose curve; tested in HEK293 reporter line; note: nearly all actives have a fitted effect of over 80% in size; note: potency is the fitted concentration of half-maximal effect).
Assay [3] in a line: qHTS for Inhibitors of the Functional Ribonucleoprotein Complex (vRNP) of Lymphocytic Choriomeningitis Arenaviruses (LCMV): Viability assay - alamar blue signal for LCMV Primary Screen (AID 1347085; calls by dose curve; tested in HEK293 reporter line; note: nearly all actives have a fitted effect of over 80% in size; note: potency is the fitted concentration of half-maximal effect).
Assay [4] addresses Nucleoprotein (Lymphocytic choriomeningitis virus (strain Armstrong)) (UniProt P09992). In words: qHTS for Inhibitors of the Functional Ribonucleoprotein Complex (vRNP) of Lymphocytic Choriomeningitis Arenaviruses (LCMV): LCMV Primary Screen - GLuc reporter signal (AID 1347086). Note: nearly all actives have a fitted effect of over 70% in size. Note: potency is the fitted concentration of half-maximal effect.
Assay [5] can be described thus: Primary qHTS for small molecule stabilizers of the endoplasmic reticulum resident proteome: Secreted ER Calcium Modulated Protein (SERCaMP) assay (AID 1508630; active = well fitted curve in the direction sought with a large enough effect; an effect the other way counts as inactive or inconclusive; note: % is set by controls: 0 for no effect and ±100 for the full control effect). In short, it runs like this:
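The SH-SY5Y reporter protocol was run at 3 concentrations up to 38.3 uM (primary) or 11 concentrations (follow-up): 16 h compound, 100 nM thapsigargin for 4 h, then extracellular luciferase luminescence.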

Assay [6] can be described thus: Counterscreen qHTS for small molecule stabilizers of the endoplasmic reticulum resident proteome: GLuc-NoTag assay (AID 1508627; active = well fitted curve in the direction sought with a large enough effect; an effect the other way counts as inactive or inconclusive;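 note: SH-SY5Y cells given compound then 100 nM thapsigargin to empty ER calcium; 0% = thapsigargin alone and -100% = DMSO vehicle control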). The method, boiled down: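 Counterscreen line: SH-SY5Y-GLuc-NoTag cells, treated with compound 19 hr before a 4 hr, 100 nM thapsigargin calcium depletion. Secreted Gaussia luciferase in the medium was measured by luminescence after coelenterazine was added (0.07x final), with cells unlysed.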
In general terms: A counterscreen serves to expose hits that act by an unwanted route or on another target.

A short description of assay [7]: Confirmatory qHTS for activators (rescue) of SARS-CoV-2 Cytopathic Effect (CPE) (AID 1508606). Note: potency is the fitted concentration of half-maximal effect; nearly all actives have a fitted effect of over 70% in size.
Assay [8] can be described thus: Primary qHTS to identify inhibitors of SARS-CoV-2 cell entry (AID 1645846). Note: nearly all actives have a fitted effect of over 45% in size. As to conditions: activity change, negative = inhibition: at 57.1 µM (top of the series) unless noted. The method, boiled down:
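Entry measured by luciferase signal 48 h after adding SARS-CoV-2-S pseudotyped MLV particles to HEK293-ACE2 cells preincubated 1 h with compounds. Normalisation: bald particles and spike particles.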

Assay [9] is described as follows: Inducers of the Endoplasmic Reticulum Stress Response (ERSR) in human glioma: Validation (AID 504836; active = well fitted curve in the direction sought with a large enough effect; an effect the other way counts as inactive or inconclusive; note: 0% is about no effect). In short, it runs like this:
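ERSR induction read as luciferase luminescence (Bright-Glo, 10 min at room temperature) in stably transfected human U87-MG glioma cells exposed to compounds for 16 h, using GRP78 as sensor.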

The nature of assay [10]: Confirmatory qHTS for VERO E6 Cytotoxicity Assay: Counterscreen for SARS-CoV-2 CPE Assay (AID 1508605). Note: % is set by controls: 0 for no effect and ±100 for the full control effect; nearly all actives have a fitted effect of over 60% in size.
Assay [11] can be described thus: Primary qHTS for Huh7 cytotoxicity: counterscreen for inhibitors of MERS-S pseudotyped particle cell entry (AID 1479147). Note: % is set by controls: 0 for no effect and ±100 for the full control effect. As to conditions: outcome: dose series up to 57.1 µM unless noted.
The nature of assay [12]: Primary qHTS for Vero E6 cytotoxicity: counterscreen for inhibitors of SARS-S pseudo-typed particle cell entry (AID 1479150). Note: % is set by controls: 0 for no effect and ±100 for the full control effect. As to conditions: outcome: dose series up to 57.1 µM unless noted.
Assay [13] can be described thus: Confirmatory qHTS to identify inhibitors of SARS-CoV-2 cell entry (AID 1645844). Note: potency is the fitted concentration of half-maximal effect; nearly all actives have a fitted effect of over 45% in size. In short, it runs like this: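 Luminescence entry read-out after 48 h: spike-pseudotyped MLV particles (Wuhan-Hu-1, 19-aa C-terminal truncation) added to compound-pretreated (1 h) HEK293-ACE2 cells; Data were normalised to bald PP and spike PP wells.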
A short description of assay [14]: Cytotoxicity counterscreen for inhibitors of SARS-CoV-2 cell entry (AID 1645845). Note: % is set by controls: 0 for no effect and ±100 for the full control effect; nearly all actives have a fitted effect of over 50% in size. In short, it runs like this: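 ATP-content luminescence (ATPLite 1step, 15 min RT) read after 48 h compound exposure of Expi293F cells stably expressing human ACE2; normalized to cells-only wells and media-only wells.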
The nature of assay [15]: VSVG counterscreen qHTS to identify inhibitors of SARS-CoV-2 cell entry (AID 1645847). Note: potency is the fitted concentration of half-maximal effect; nearly all actives have a fitted effect of over 65% in size. The method, boiled down: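 Luminescence read after 48 h infection at 37 C with VSV-G-pseudotyped MLV particles, following 1 h compound exposure of Expi293F cells stably expressing human ACE2; scaled between bald particle and VSV-G particle wells.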

Inconclusive results are not listed. The source made the active and inactive calls. Unless noted, calls come from the whole dose curve.

Chain of Nucleoprotein (Lymphocytic choriomeningitis virus (strain Armstrong)) (P09992 whole entry, looked up): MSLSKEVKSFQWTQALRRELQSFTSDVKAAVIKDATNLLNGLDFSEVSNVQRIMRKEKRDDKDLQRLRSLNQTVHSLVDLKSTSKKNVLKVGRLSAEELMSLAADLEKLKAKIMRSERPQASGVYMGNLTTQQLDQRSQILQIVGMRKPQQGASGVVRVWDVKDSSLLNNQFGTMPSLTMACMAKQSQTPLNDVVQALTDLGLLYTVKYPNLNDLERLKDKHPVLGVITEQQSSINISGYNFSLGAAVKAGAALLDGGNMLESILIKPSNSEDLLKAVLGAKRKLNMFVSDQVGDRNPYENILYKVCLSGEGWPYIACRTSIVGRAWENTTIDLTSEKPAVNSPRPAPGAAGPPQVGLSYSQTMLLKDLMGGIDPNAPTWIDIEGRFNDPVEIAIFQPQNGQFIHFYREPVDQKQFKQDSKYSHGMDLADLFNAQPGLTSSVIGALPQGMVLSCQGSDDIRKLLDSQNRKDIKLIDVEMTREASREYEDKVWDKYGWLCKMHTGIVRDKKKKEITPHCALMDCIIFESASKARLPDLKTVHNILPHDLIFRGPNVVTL

Turning to `C1CC[C@H]([C@@]23C[C@H](C[C@H]4CCCN[C@H]42)[C@@H]2CCCCN2C3)NC1`, the Potency entry in [1], in assay [2], in assay [3], in assay [4] and in [5] was “inactive” each time.
Regarding `OC[C@@H]1[C@@H](O)[C@H](O)[C@H]2[C@@H](O)CCN21`, the Potency entry in assay [1], in assay [2], in assay [3], in [4] and in [6] was “inactive” in each case.
Consider `OCCCNc1cc(-c2ccnc(Nc3cccc(Cl)c3)n2)ccn1`, for which the Potency is 0.306 µM (active) in assay [1]; 0.193 µM (active) in [2]; 0.769 µM (active) in assay [3]; 0.968 µM (active) in assay [4]; 5.62 µM (active) in assay [7]. Moreover, the activity change, negative = inhibition in [8] was -94.2%.
As to `CCN1C[C@]2(C)CC[C@H](OC)[C@]34C5C[C@@H]6CC[C@@](O)(C5C(=O)O6)C(C13)[C@@H](OC(=O)c1ccccc1)C24`, the Potency result in [1], in assay [2], in [3], in assay [4] and in assay [5] was “inactive” each time.
As to `Clc1ccc2c(c1)N=C(N1CCNCC1)c1ccccc1N2`, in assay [9], the compound was classed as inactive. For the same compound, the Potency entry in [1], in [2], in assay [3], in assay [4] and in assay [10] was “inactive” in each case.
For the compound `C/C=C1/CN2CC[C@]34C(=C(C=O)[C@@H]1C[C@H]23)Nc1c(O)cccc14`, the Potency entry in assay [1], in assay [2], in assay [3], in assay [4] and in [5] was “inactive” throughout.
For `N#CC(c1ccc(Cl)cc1)c1c(Cl)cc(-n2ncc(=O)[nH]c2=O)cc1Cl` (stereo unspecified), the Potency result in assay [1], in assay [2], in [3], in assay [4] and in assay [14] was “inactive” throughout. Also, the compound was classed as inactive in assay [11] and in assay [12]. The Potency in assay [13] was 0.0136 µM (active); in assay [15], 21.5 µM (active).
